Measured values as given in PubChem BioAssay AID504421 (National Center for Advancing Translational Sciences (NCATS), 2011).
This is one part of the list. The source made the active and inactive calls. Calls follow the shape of the full dose curve.

The molecules below were run against Dual specificity protein kinase CLK4 (Homo sapiens) (UniProt Q9HAZ1) (assay: Kinase Inhibition Study on Inhibitors of CDC-like Kinase 4 (Reaction Biology data): SAR round 2). Conditions: Reaction Biology kinase assay, 10 uM ATP.
Sequence of Dual specificity protein kinase CLK4 (Homo sapiens) (Q9HAZ1 whole entry, looked up, canonical isoform): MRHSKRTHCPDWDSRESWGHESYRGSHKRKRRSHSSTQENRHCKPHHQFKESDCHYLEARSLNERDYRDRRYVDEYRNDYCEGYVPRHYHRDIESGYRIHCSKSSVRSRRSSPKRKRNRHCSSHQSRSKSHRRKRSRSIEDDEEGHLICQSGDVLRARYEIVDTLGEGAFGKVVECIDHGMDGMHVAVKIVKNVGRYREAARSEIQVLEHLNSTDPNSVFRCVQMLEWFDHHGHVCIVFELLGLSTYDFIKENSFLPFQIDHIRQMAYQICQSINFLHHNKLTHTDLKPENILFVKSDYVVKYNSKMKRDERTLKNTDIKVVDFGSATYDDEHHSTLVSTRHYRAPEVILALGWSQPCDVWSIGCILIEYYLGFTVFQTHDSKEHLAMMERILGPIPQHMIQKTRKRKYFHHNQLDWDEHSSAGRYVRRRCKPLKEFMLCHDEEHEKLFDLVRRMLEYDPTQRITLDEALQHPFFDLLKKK
Description: NIH Molecular Libraries Probe Production Centers Network [MLPCN] NIH Chemical Genomics Center [NCGC] MLPCN Grant: 1R03MH084827-01 Assay Submitter (PI): Tom Misteli NCGC Assay Overview: Alternative splicing of pre-mRNAs plays a major role in the regulation of eukaryotic gene expression. Alternative splicing is now thought to be one of the primary reasons for the complexity of higher organisms leading to an average of three protein isoforms per gene. Aberrant splicing can lead to a number of diseases and is known to play a role in rare genetic diseases such as progeria syndrome. Hutchinson-Gilford Progeria Syndrome (HGPS) is a pediatric premature aging disease caused by a spontaneous mutation in the lamin A/C (LMNA) gene due to a single point mutation in the lamin A gene effecting 1 in 4 million people. To identify both specific splicing modulators of the lamin A gene as well as general splicing modulators, a cell-based HTS assay was developed using a minigene reporter system (AIDs, 1459 & 1487). […] This AID summarizes the characterization of lead compounds in Clk4.
All kinase reactions were performed using 10 uM ATP in the assay. 100% activity was taken from kinase reactions with DMSO alone (the vehicle used for compound stock solutions).

Structure (SMILES) | Potency
CN(Cc1cncn1C)c1ncnc2ccc(-c3ccc4c(c3)OCO4)cc12 | 507 nM (active)
c1coc(CCNc2ncnc3ccc(-c4ccc5c(c4)OCO5)cc23)c1 | 42 nM (active)
c1nc(N2CCOCC2)c2cc(-c3ccc4c(c3)OCO4)ccc2n1 | 135 nM (active)
CC(Nc1ncnc2ccc(-c3ccc4c(c3)OCO4)cc12)c1ccco1 (centres undefined) | 7600 nM (active)
